The record followed here is PubChem BioAssay AID738 (SRMLSC, 2007).

About 4,900 (5%) of roughly 98,000 compounds were called active. What follows is part of a selection rich in actives, with near analogues and random picks from the rest. Unmarked numbers belong to inactive results. Rule as the data show it: active = inhibition above about 30%; inactive = the rest.

The test can be described thus: yeast control strain growth suppression – counter-screen for post-Golgi transport modulator project, primary screen (AID 738). The following applies: efflux-deficient yeast background strain, growth absorbance A615, 16 h; at 10 µM; stronger effect = higher value. On the technique in general: Counterscreens check selectivity or assay interference.
As for `Cc1cc([N+](=O)[O-])c(N2CCC[C@@H]2C(=O)O)c([N+](=O)[O-])c1`, the inhibition (as a rule, the drop in the measured response relative to a control, in per cent) was 18.4%.
The same measure for `O=C(CC12CC3CC(CC(C3)C1)C2)Nc1ccc2c(c1)COC2=O`: 42.7% (active); for `CCn1c(SCC(=O)c2ccc3ccccc3c2)nnc1-c1cccs1`: 5.6%.
In the case of `CS(=O)(=O)N(CC(=O)N1CCN(Cc2ccc3c(c2)OCO3)CC1)c1ccc2c(c1)OCO2`, the inhibition was 2.83%.
The same measure for `COc1c(C)cccc1C(=O)Nc1cc(Cl)ccc1N1CCOCC1`: 87.2% (active); for `CO/N=C/c1ccc(N2CCN(C(=O)c3cccc(Cl)c3)CC2)c([N+](=O)[O-])c1`: -2.25%.
The same measure for `N=c1oc2ccccc2cc1C(=O)N/N=C/c1ccccc1`: -3.5%.
`CCOC(=O)CSc1nnc(-c2cccc(Br)c2)o1`: the inhibition was 31.6% (active).
Turning to `COc1ccc(-n2nnnc2SCC(=O)Nc2ccccc2)cc1`, the inhibition is 2.21%.
The same measure for `CCS(=O)(=O)n1nc(-c2ccc(OC)cc2)nc1SC`: 9.73%.
The same measure for `CCN(CC)S(=O)(=O)c1ccc2nc(COC(=O)c3n[nH]c4ccccc34)[nH]c2c1`: 7.74%.
To `O=C(CSc1nc(-c2ccco2)cc(C(F)(F)F)n1)N1CCc2ccccc2C1` belongs 30.3% (active).
As for `O=C(Nc1ccc2ccccc2c1)Nc1ccc2snnc2c1`, the inhibition was 67.9% (active).
The same measure for `COc1cc(CNCc2cccs2)cc(Br)c1OC`: -5.39%; for `CCCCn1c(=S)[nH]c2cc(S(=O)(=O)N3CCCCC3)ccc21`: 6.51%.
Consider `Cc1nnc(NC(=O)Nc2ccc(Cl)c(Cl)c2)s1`, for which the inhibition is 3.53%.
To `COc1ccc(-c2noc(CSc3ccc(C)cc3)n2)cc1` belongs 4.57%; to `O=c1cc(CN2CCN(c3cccc(Cl)c3)CC2)c2cc3c(cc2o1)CCCC3`, 1.31%.
Turning to `Cc1cc(C)n2nc(C(=O)NC(C)(C)C)nc2n1`, the inhibition was 4.47%.
To `CC(C)(C)c1cc2cccnc2n1Cc1cccc(F)c1` belongs -2.87%; to `O=[N+]([O-])c1ccc(Oc2ccc(F)cc2Br)c2ccncc12`, 68.3% (active); to `Cc1cccc(CSc2nnc(Cn3c(=O)sc4ccccc43)n2C)c1`, 13.1%.
The same measure for `CCOC(=O)C1Sc2[nH]c(=O)sc2C(c2ccc(Cl)cc2)C1C(=O)OCC` (configuration not stated): 12%; for `O=S(=O)(c1cccc2nonc12)N1CCN(c2cccc(Cl)c2)CC1`: -0.91%.
With `O=C(CN1C(=O)NC(Cc2ccccc2)(Cc2ccccc2)C1=O)NCC1CCCCC1`, the inhibition is 16.1%.
To `Cc1ccsc1C(C(=O)NC1CCCCC1)N(C(=O)Cc1cccs1)C1CC1` (configuration not stated) belongs 34.2% (active).
To `Cn1cc(S(=O)(=O)N2CCC(Cc3ccccc3)CC2)c(=O)n(C)c1=O` belongs 2.66%; to `CCCCCCn1c(SCC(=O)c2ccccc2)nc2c1c(=O)[nH]c(=O)n2C`, 12.4%.
To `CCOC(=O)N1CCN(Cc2nc(N)nc(Nc3ccc(C)cc3)n2)CC1` belongs -1.25%; to `O=C(c1cccc2ccccc12)N1CCN(c2ccccc2F)CC1`, 13.7%.
Turning to `COCCOC(=O)C1=C(C)NC(=O)NC1c1ccc(Cl)cc1` (configuration not stated), the inhibition is 2.51%.
The same measure for `Cc1ccc(C2CC2C(=O)NN)cc1` (configuration not stated): -1.07%; for `Cc1nn2c(c1-c1ccccc1)N=C(c1ccco1)CC2c1ccccc1` (configuration not stated): 32.2% (active).
On to `O=c1c2ccccc2nc2n1C(CSCc1cccc(C(F)(F)F)c1)CS2` (configuration not stated), for which the inhibition is 4.97%.
The same measure for `O=C(Nc1ccccc1N1CCCCC1)c1ccc2nccnc2c1`: 16.6%; for `Cc1ccc(SCC(=O)c2sc(-c3ccccc3)nc2C)cc1`: -6.19%; for `Cc1ccc2cccc(S(=O)(=O)N3CCN(c4ccccc4F)CC3)c2n1`: 37.7% (active).
To `O=C(N/N=C/c1ccc(O)c(O)c1)C1c2ccccc2Oc2ccccc21` belongs 2.52%.
The same measure for `O=c1c2ccccc2nc2n1C(CSCc1ccccc1)CS2` (configuration not stated): 3.79%.
Take `Cc1cccc2cc(CN(Cc3nnnn3Cc3ccccc3)C3CCCC3)c(=O)[nH]c12`: the inhibition is 13.2%.
`Cc1cccc(-n2cnc(C(=O)Nc3cccnc3)c2)n1`: the inhibition was 31.6% (active).
The same measure for `O=C(CCN1C(=O)c2ccccc2C1=O)Nc1ccncc1`: 13.3%.
Turning to `COc1ccccc1C1C2=C(COC2=O)Nc2cc3c(cc21)OCO3` (configuration not stated), the inhibition is 6.27%.
The same measure for `CNC(=O)CSc1nnnn1-c1ccc(C)cc1C`: 24.1%; for `CCOc1cc(NC(=O)c2ccco2)c(OCC)cc1NC(=O)COc1ccccc1`: 6.65%; for `O=C(CNC(=O)Cc1ccccc1)NCC(=O)OCC(=O)c1ccccc1Cl`: 13.6%.
In the case of `CCOC(=O)c1c(CN2CCOCC2)n(-c2ccccc2)c2ccc(O)cc12`, the inhibition was 45.2% (active).
The same measure for `CCN1CCN(c2ccc([N+](=O)[O-])cc2C(=O)c2ccc(Cl)cc2)CC1`: 26.2%; for `CCOc1cccc(SCc2noc(C(=O)NC(C)C)c2C(=O)O)c1`: -0.31%.
Regarding `Cc1cc2c(cc1C)N(C(=O)CN1C(=O)c3ccccc3C1=O)C(C)(C)c1ssc(=S)c1-2`, the inhibition is 32.6% (active).
Regarding `O=C(O)/C=C/C(=O)Nc1ccc(F)cc1F`, the inhibition was 11.5%.
The same measure for `O=C(Cn1nnc(-c2ccccc2)n1)NCc1ccc2c(c1)OCO2`: 2.85%; for `CCCOc1ccc(C2c3c(oc4cc(C)c(C)cc4c3=O)C(=O)N2CCCN2CCOCC2)cc1` (configuration not stated): 42.7% (active); for `O=C1CCN(C(=O)Nc2ccccc2)N1`: 1.84%.
The same measure for `Cc1cc(C)c([N+](=O)[O-])cc1-c1ccc(/C=N/NC(=O)c2nonc2N)o1`: 8.91%; for `Cc1cccc(C)c1-n1c(C)cc(/C=C2\C(=O)NN(c3ccccc3)C2=O)c1C`: 20.6%; for `O=c1c(-c2ccccc2)coc2c(CN3CCOCC3)c(O)ccc12`: 10.4%.
Regarding `O=C(C(c1ccccc1)c1ccccc1)N1CCN(CC(O)COc2ccccc2)CC1` (configuration not stated), the inhibition is 9.41%.
The same measure for `O=C(CSc1nnc(-c2ccccc2)o1)N1CCOCC1`: 7.42%.
The same measure for `Clc1ccccc1-c1cc(COc2ccc3ccccc3c2)no1`: 1.75%.
Regarding `COc1cccc(-c2nc(S(=O)(=O)c3ccccc3)c(N3CCOCC3)o2)c1`, the inhibition was 15.6%.
To `COC(=O)Cc1cc(=O)n(-c2nc3ccccc3s2)[nH]1` belongs 11.8%.
